SMILES strings stand for the structures. Inconclusive results are not listed. Values without a mark were called inactive. Active and inactive are the calls of the source. Calls follow the shape of the dose curve; as a rule, active = well fitted cell-killing curve with a large enough effect in the repeat runs; inconclusive = weak or mixed curves, or effect the other way; inactive = flat fitted curve, though single readings scatter.
% is scaled to controls: 0 for no effect and ±100 for the full control effect.

A short description of this assay: qHTS assay to identify small molecule that activate the aryl hydrocarbon receptor (AhR) signaling pathway - cell viability counter screen (AID 743086).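 Also: HepG2 liver cells carrying the AhR DRE luciferase reporter; nearly all actives have a fitted effect of over 45% in size.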 The following applies: HepG2-AhR-luc viability, CellTiter-Fluor, 24 h; series mostly up to 70.3 µM; viability change, negative = cytotoxic: at the top concentration. An excerpt:
U.S. Tox21 Program National Center for Advancing Translational Sciences [NCATS] NIH Chemical Genomics Center [NCGC] U.S. Environmental Protection Agency [EPA] National Institutes of Environmental Health Sciences [NIEHS] National Toxicology Program [NTP] U.S. Food and Drug Administration [FDA] Tox21 Assay overview: The Aryl hydrocarbon Receptor (AhR), a member of the family of basic helix-loop-helix transcription factors, is crucial to adaptive responses to environmental changes. AhR mediates cellular responses to environmental pollutants such as aromatic hydrocarbons through induction of phase I and II enzymes but also interacts with other nuclear receptor signaling pathways A cell based HepG2-AhR-luc assay (HG2L7.5c1 cell line, developed by Dr. Michael S. Denison, University of California at Davis) was used to assess the activation of AhR. HepG2 (human hepatocellular carcinoma) cells were stably transfected with an Ah receptor-responsive firefly luciferase reporter gene plasmid containing 20 dioxin responsive elements and luciferase reporter gene. Increased luciferase activity can be used to identify the compounds that induce AhR activation. The cytotoxicity of the compounds screened against the HepG2-AhR-luc cell line was tested in parallel by measuring the cell viability using CellTiter-Fluor assay in the same wells.
Tox21 Assay Protocol Summary: 4000 cells in 5 uL/well were dispensed into white wall/solid bottom 1536-well plates using a Multidrop Combi (Thermo Fisher Scientific Inc., Waltham, MA) dispenser. After the assay plates were incubated at 37C for 5 h, 23 nL of compound or DMSO vehicle was transferred to the assay plates by a pintool station (Kalypsys, San Diego, CA). The plates were incubated at 37C for 24 hr. For cell viability measurement, 1 ul/well of CellTiter-Fluor reagent (Promega, Madison, WI) was added into the assay plates using a Flying Reagent Dispenser (FRD) (Aurora Discovery, CA),and then the assay plates were incubated at 37C for 30 min. The fluorescence intensity in the plates was measured using a ViewLux plate reader (PerkinElmer, Shelton, CT), followed by the addition of 4 uL of ONE-Glo Luciferase Assay reagent (Promega) using an FRD (Aurora Discovery). After the assay plates were incubated at room temperature for 30 min, luminescence intensity was measured using a ViewLux plate reader (Perkin Elmer).
Background: In qHTS, concentration-response curves come from the screen itself.
As for `CC1=CC(C)C(C=O)C(C)C1` (stereo not given), the “viability change, negative = cytotoxic” value was 13.8%.

As to `CC(C)c1ccc2oc3nc(N)c(C(=O)O)cc3c(=O)c2c1`, the “viability change, negative = cytotoxic” value is -0.134%.

On to `CCCCCN(CCCCC)C(=O)C(CCC(=O)O)NC(=O)c1ccc(Cl)c(Cl)c1` (stereo not given), for which the “viability change, negative = cytotoxic” value is 11.1%.

Turning to `CCCCCCOC(=O)CC(CC(=O)OCCCCCC)(OC(=O)CCC)C(=O)OCCCCCC`, the “viability change, negative = cytotoxic” value is 14.4%. With `CCCCCCCCCCCCCCCCCCOCC(O)CO` (stereo not given), the “viability change, negative = cytotoxic” value is 0.978%. Turning to `COc1ccc(COC=O)cc1`, the “viability change, negative = cytotoxic” value was 12.7%. Turning to `C=C(C)C1CC=C(C)C(O)C1` (stereo not given), the “viability change, negative = cytotoxic” value was -5.9% [at 95 µM].

For `CCC(=O)Nc1cccc(N)c1`, the “viability change, negative = cytotoxic” value was 1.08%. For the compound `COc1nc(C)nc(N)n1`, the “viability change, negative = cytotoxic” value was 16.2%. `CC(C)=CCC/C(C)=C/C(=O)O`: the “viability change, negative = cytotoxic” value was 17.2%.

For `CCC(C(=O)NC(N)=O)c1ccccc1` (stereo not given), the Potency result was “inactive”. Consider `CC1=CC(=O)CCC1`, for which the “viability change, negative = cytotoxic” value is 0.782%. In the case of `CC(C)(O)Cc1ccccc1`, the “viability change, negative = cytotoxic” value was -1.09%. On to `CC(=O)OC(C)(C)C`, for which the “viability change, negative = cytotoxic” value is 0.764%. With `C=CC(=O)OCCCCCC`, the “viability change, negative = cytotoxic” value is 15.3%. On the same count and under the same terms, to `CC(C)(O)C(=O)c1ccc(OCCO)cc1` belongs -0.533%; to `O=C(O)c1ccccc1-c1ccc(C(F)(F)F)cc1`, 8.28%. The same measure, in the same setting: next, `C#CC(C)(O)CC(C)C` (stereo not given): 11.1%; `COC(=O)CCCC(=O)O`: 0.355%. As to `C=CCSCC1Nc2cc(Cl)c(S(N)(=O)=O)cc2S(=O)(=O)N1` (stereo not given), the “viability change, negative = cytotoxic” value is 4.58%.

In the case of `CCCCC1CCCCC(=O)O1` (stereo not given), the “viability change, negative = cytotoxic” value was -12.2%. `CCCCN(CCO)CCO`: the “viability change, negative = cytotoxic” value was 13.7%.

`CC(C)CCOC(=O)CC(C)C`: the “viability change, negative = cytotoxic” value was 0.336%.

For `NC(=O)CCCCC1CCSS1` (stereo not given), the “viability change, negative = cytotoxic” value was 10.6%. On to `CC/C=C\CCCCO`, for which the “viability change, negative = cytotoxic” value is 3.07%. `CCCc1ccc(N)cc1`: the “viability change, negative = cytotoxic” value was -1.15%. As for `CCN(CC)S(=O)(=O)c1ccc(C(=O)O)cc1`, the “viability change, negative = cytotoxic” value is -4%.

For the compound `CC(C)(C)CC(C)(C)N`, the “viability change, negative = cytotoxic” value was 0.981%. Turning to `CCCCCCCCC=O`, the “viability change, negative = cytotoxic” value is 5.36%.

In the case of `O=C(O)C(O)[C@H](O)[C@@H](O)[C@H](O)[C@H](O)CO` (stereo not given in full), the “viability change, negative = cytotoxic” value is -20.8% [at 95 µM]. As to `C1=C\CC/C=C\CC/C=C\CC/1`, the “viability change, negative = cytotoxic” value is 0.634%. On the same count and under the same terms, next, `OCC(CO)(CO)COCC(CO)(CO)CO`: 5.25%; `COc1cc(CCC(C)=O)ccc1O`: -3.52%. On the same count and under the same terms, to `Fc1ccccc1-c1ccccc1` belongs 11% [at 95 µM]; to `CCC(=O)/C=C/c1ccc(OC)cc1`, 1.02%; to `C=CCn1c(=O)n([C@@H]2O[C@H](CO)[C@@H](O)[C@H]2O)c2nc(N)[nH]c(=O)c21`, 11.9%. On the same count and under the same terms, to `Cc1onc(-c2ccccc2)c1-c1ccc(S(N)(=O)=O)cc1` belongs 4.43%; to `CCC(C)OC(=O)N1CCCCC1CCO` (stereo not given), -6.51%. As to `CO[Si](CCCNCCC[Si](OC)(OC)OC)(OC)OC`, the “viability change, negative = cytotoxic” value was -0.523%. For `COc1cc(O)cc(O)c1`, the “viability change, negative = cytotoxic” value is -1.58%.

The record behind these values is PubChem BioAssay (Tox21).
